Consider 6 sequences from the supplement of paper PMC6555819.

What all share (assay): PBM binding z-score (relative to random genomic background probes); higher = stronger binding; sequences stand for … in GC…GCGATTGACAGCGTAGAATGAAGG
Assay [1] deals with FXR:RXRa (NR concentration 270 nM, RXRa partner concentration 90 nM). The method, boiled down: (§1)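 Regression normalization was applied to scanned fluorescence from custom Agilent 4×180K protein-binding microarrays. Before scanning, arrays were incubated 1 h with ligand-free nuclear receptor dimers, and binding was detected with antibodies against each partner (one per run). Binding z-scores use the random background probes as reference.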

Assay [2] has as its system LXRa:RXRa (NR concentration 270 nM, RXRa partner concentration 90 nM). Put shortly:
as §1

Assay [3] has as its system LXRa homodimer (NR concentration 270 nM). Put shortly:
as §1

For assay [4], the system named is LXRb:RXRa (NR concentration 270 nM, RXRa partner concentration 90 nM). The method, boiled down:
as §1

Assay [5] concerns LXRb homodimer (NR concentration 270 nM). Put shortly: as §1
The subject of assay [6] is PPARa:RXRa (NR concentration 270 nM, RXRa partner concentration 90 nM). The method, boiled down:
as §1

The test system of assay [7] is PPARg:RXRa (NR concentration 180 nM, RXRa partner concentration 90 nM). The method, boiled down: as §1
The subject of assay [8] is PPARg:RXRa 270nM:90nM, anti-RXR (NR concentration 270 nM, RXRa partner concentration 90 nM). The method, boiled down:
as §1

Assay [9] deals with PPARg:RXRa 30nM:10nM, anti-RXR (NR concentration 30 nM, RXRa partner concentration 10 nM). Put shortly: as §1
The subject of assay [10] is PPARg:RXRa 90nM:30nM, anti-RXR (NR concentration 90 nM, RXRa partner concentration 30 nM). The method, boiled down: as §1
For assay [11], the system named is PPARg:RXRa DBDmut IVT, anti-RXR (DBD mutation: RXRa K156A/R161A, NR concentration 270 nM, RXRa partner concentration 90 nM). The method, boiled down: as §1
In assay [12] the test system is PPARg:RXRa IVT, anti-PPARg (NR concentration 270 nM, RXRa partner concentration 90 nM). Put shortly:
as §1

Assay [13] relates to PPARg DBDmut:RXRa IVT, anti-PPARg (DBD mutation: PPARg1 K132A/R137A, NR concentration 270 nM, RXRa partner concentration 90 nM). Put shortly:
as §1

The subject of assay [14] is PPARg DBDmut IVT, anti-PPARg (DBD mutation: PPARg1 K132A/R137A, NR concentration 270 nM). The method, boiled down:
as §1

Assay [15] has as its system PPARg homodimer (NR concentration 180 nM). Put shortly: as §1
Assay [16] deals with PXR:RXRa (NR concentration 270 nM, RXRa partner concentration 90 nM). Put shortly: as §1
Assay [17] deals with PXR homodimer (NR concentration 270 nM). Put shortly: as §1
Assay [18] has as its system RARa:RXR (NR concentration 270 nM, RXRa partner concentration 90 nM). The method, boiled down: as §1
Assay [19] relates to RARa homodimer (NR concentration 270 nM). Put shortly:
as §1

Assay [20] concerns RARb:RXRa (NR concentration 270 nM, RXRa partner concentration 90 nM). Put shortly: as §1

For CCGATTGGGGCAGAAAGGTTACCATACCATCCGG, the PBM binding z-score in assay [1] was 0.261; in [2], 0.61; in [3] it was -0.352; in assay [4], 1.09; in assay [5] it was -0.598; in assay [6], 2.22. In addition, the PBM binding z-score in assay [7] is 2.06; in assay [8] it was 3.83; in [9] it was 2.17; in [10], 3.56; in assay [11], 0.436; in assay [12], 1.14. For the same sequence, the PBM binding z-score in assay [13] was -1.01; in assay [14], -0.679; in [15], 0.221; in [16] it was 1.24; in [17] it was -0.318; in assay [18], 1.66. In addition, the PBM binding z-score in [19] was -0.348; in [20], 1.88.
On to ACTAGTTGGACAGCTGAGGTCACACACAATTCGG, for which the PBM binding z-score in assay [1] turned out to be 3.1; in [2], 2.78; in assay [3] it was 1.59; in assay [4], 3.3; in [5], 0.683; in assay [6], 3.53. Besides, the PBM binding z-score in assay [7] stood at 1.65; in assay [8], 1.76; in assay [9] it was 0.342; in [10], 1.41; in assay [11], 0.874; in assay [12], 1.88. Further, the PBM binding z-score in assay [13] is 0.609; in assay [14], 0.717; in [15], 1.73; in [16], 4.67; in [17] it was 1.34; in [18], 4.57. Also, the PBM binding z-score turned out to be 1.08 in assay [19] and 3.33 in assay [20].
Regarding GTACCAAGGTGCATAGGTCGTTGATGAGTAGGCG, the PBM binding z-score was 0.192 in [1]; 0.486 in [2]; 0.209 in assay [3]; -0.189 in [4]; -0.908 in assay [5]; 1.3 in [6]. The PBM binding z-score is 1.21 in assay [7]; 1.88 in assay [8]; 0.013 in assay [9]; 1.15 in assay [10]; -0.499 in [11]; 0.0785 in assay [12]. Further, the PBM binding z-score in assay [13] is -0.485; in [14], -0.265; in assay [15], 0.243; in [16], 0.269; in assay [17], -0.124; in [18], 1.1. In addition, the PBM binding z-score was -0.294 in [19] and 0.748 in [20].
Consider GCTTACGGGTCAAAGGTTAGAGCATGAATAGAAT, for which the PBM binding z-score in assay [1] was 7.32; in assay [2], 5.34; in assay [3], 0.175; in [4], 5.27; in [5], -0.0451; in [6] it was 6.73. Besides, the PBM binding z-score in assay [7] turned out to be 10.6; in assay [8] it was 8.89; in [9] it was 8.08; in assay [10], 9.45; in assay [11], 4.34; in assay [12] it was 5.74. Also, the PBM binding z-score stood at 0.587 in assay [13]; 1.17 in assay [14]; 3.25 in assay [15]; 5.59 in assay [16]; 0.235 in assay [17]; 7.74 in assay [18]. Further, the PBM binding z-score in assay [19] was determined as 0.552; in assay [20], 4.37.
Turning to GCAGACAGGTGAAACGCAGGTAACACAGGGTGGC, the PBM binding z-score was -0.0327 in [1]; -0.0189 in assay [2]; -0.439 in assay [3]; -0.317 in [4]; -1.1 in [5]; 0.885 in [6]. Further, the PBM binding z-score in assay [7] is 0.859; in assay [8], 0.128; in assay [9], -0.52; in [10] it was -0.381; in [11], 0.623; in [12] it was 0.202. Moreover, the PBM binding z-score in [13] was 0.00158; in [14], -0.396; in [15], -0.0973; in assay [16], 0.067; in assay [17] it was -0.211; in assay [18] it was 0.594. Also, the values for the PBM binding z-score in assay [19] and in assay [20] were -0.376 and 0.622, respectively.
For TTACCAAGGTGAAGGTCGTTGAGCCCTCTGTAGA, the PBM binding z-score in assay [1] was 1.3; in [2], 1.24; in assay [3] it was -0.339; in assay [4], 0.883; in [5] it was -1.13; in assay [6] it was 2.65. Further, the PBM binding z-score was 2.83 in [7]; 4.43 in assay [8]; 2.31 in assay [9]; 3.92 in assay [10]; 1.99 in assay [11]; 3.36 in [12]. Moreover, the PBM binding z-score is -0.0104 in assay [13]; -0.329 in assay [14]; 0.702 in [15]; 1.16 in assay [16]; -0.0928 in assay [17]; 1.57 in assay [18]. Further, the PBM binding z-score in [19] was -0.872; in [20] it was 2.07.
